The supplement of paper PMC9135407
Several values for one entry are separate records, joined by “and”; a condition that tells them apart may be missing. Equal values may be shown once. Where a name gives a salt, the structure may show the parent alone. In all, about 5,800 compounds went through this assay and about 620 (11%) showed activity. For the sample, actives were picked, then their nearest neighbours and some compounds at random. Unmarked numbers belong to inactive results.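 Rule for the calls: active = score above a cut-off or among the top three wells of a plate; in these data no inactive exceeds 0.85.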

Tested on: primary human hepatic stellate cells (donor 1)
Experiment: scaled lipid accumulation score (0 = DMSO-like, 1 = nortriptyline-like); higher = stronger HSC inactivation (lipid re-accumulation), active = hit call of the paper
Settings: 48 h
[1] = library stock concentration: 10 mM
[2] = library stock concentration: 3.33 mM
[3] = library stock concentration: 1 mM
[4] = library stock concentration: 400 uM
[5] = library stock concentration: 2 mM
[6] = library stock concentration: 80 uM

Cc1[nH]nc2ccc(-c3cncc(OC[C@@H](N)Cc4ccccc4)c3)cc12
scaled lipid accumulation score [1]: 0.795

Cc1n[nH]c2ccc(-c3cncc(OC[C@@H](N)Cc4ccccc4)c3)cc12
scaled lipid accumulation score [2]: 1.24 (active)

O=c1cnn([C@@H]2O[C@H](CO)[C@@H](O)[C@H]2O)c(=O)[nH]1
scaled lipid accumulation score [1]: ≤ 0

CNCCC(Oc1ccc(C(F)(F)F)cc1)c1ccccc1.Cl (stereo not drawn)
scaled lipid accumulation score [1]: 0.914 (active)

CNCCC(Oc1ccc(C(F)(F)F)cc1)c1ccccc1.Cl (stereo not drawn) [Fluoxetine]
scaled lipid accumulation score (library stock concentration: 5.8 mM): 0.96 (active)

CNCCC(Oc1ccc(C(F)(F)F)cc1)c1ccccc1.Cl (stereo not drawn) [Fluoxetine HCl]
scaled lipid accumulation score [2]: 0.709 (active)
scaled lipid accumulation score [1]: 1.02 (active)

CNCCC(Oc1ccc(C(F)(F)F)cc1)c1ccccc1.Cl (stereo not drawn) [Fluoxetine hydrochloride] [listing 1 of 2 here]
scaled lipid accumulation score [1]: 1.57 (active)

CCCCCCCCCCCCCCCC(=O)N[C@H](C)CO [R-Palmitoyl-(1-methyl) Ethanolamide]
scaled lipid accumulation score [3]: 0.031

CCCCC[C@H](O)/C=C/[C@H]1[C@@H](O)CC(=O)[C@@H]1CCCCCCC(=O)O [11.beta.-Prostaglandin E1]
scaled lipid accumulation score [3]: ≤ 0

COc1ccnc2[nH]cc(C(=O)C(=O)N3CCN(C(=O)c4ccccc4)C[C@H]3C)c12
scaled lipid accumulation score [2]: ≤ 0
scaled lipid accumulation score [1]: 0.019

O=C(O)c1ccc(N2C(=O)C(=Cc3ccc(-c4ccc([N+](=O)[O-])cc4)o3)C=C2c2ccccc2)cc1
scaled lipid accumulation score [2]: 0.129
scaled lipid accumulation score [1]: 0.284

Cc1nc(N)ncc1-c1nc(N2CCOCC2)c2sc(C(C)(C)O)cc2n1
scaled lipid accumulation score [4]: 0.092
scaled lipid accumulation score [5]: ≤ -0.005
scaled lipid accumulation score [1]: ≤ -0.005

O=C(CCCCc1ccccc1)C(F)(F)C(F)(F)F
scaled lipid accumulation score [3]: ≤ 0

CC1CC(OC(=O)C(O)c2ccccc2)CC(C)(C)C1 (stereo not drawn)
scaled lipid accumulation score [1]: 0.065

CC1CC(OC(=O)C(O)c2ccccc2)CC(C)(C)C1 (stereo not drawn) [Cyclandelate]
scaled lipid accumulation score [2]: ≤ 0
scaled lipid accumulation score [1]: 0.196

COc1cc2c(cc1OC)-c1[nH]nc(Nc3cccc(F)c3)c1C2 [PDGF Receptor Tyrosine Kinase Inhibitor IV]
scaled lipid accumulation score [2]: 0.044

COc1cc2c(cc1OC)-c1[nH]nc(Nc3cccc(F)c3)c1C2
scaled lipid accumulation score [6]: ≤ -0.001
scaled lipid accumulation score [4]: ≤ -0.001
scaled lipid accumulation score [3]: ≤ 0
scaled lipid accumulation score [5]: 0.073
scaled lipid accumulation score [1]: 0.232

O[C@H]1[C@H](O)[C@@H](O)[C@@H]2O[C@@H]2[C@@H]1O (racemic) [Conduritol b epoxide]
scaled lipid accumulation score (library stock concentration: 12.3 mM): ≤ 0

Cc1cc(O)c(C=O)c2c1C(=O)Oc1c(C)c(O)c3c(c1O2)C(O)OC3=O (stereo not drawn) [Norstictic acid]
scaled lipid accumulation score [1]: ≤ 0

CNCCC(Oc1ccc(C(F)(F)F)cc1)c1ccccc1.Cl (stereo not drawn) [Fluoxetine hydrochloride] [listing 2 of 2 here]
scaled lipid accumulation score: 1.05 (active)

CNCC[C@H](Oc1ccc(C(F)(F)F)cc1)c1ccccc1 [S-(+)-Fluoxetine hydrochloride]
scaled lipid accumulation score [1]: 0.403

CNCCC(Oc1ccc(C(F)(F)F)cc1)c1ccccc1 (stereo not drawn) [Fluoxetine hydrochloride]
scaled lipid accumulation score [1]: 0.09

CN(CC[C@@H](Oc1ccc(-c2ccccc2)cc1)c1ccc(F)cc1)CC(=O)O [ALX 5407 hydrochloride]
scaled lipid accumulation score [1]: ≤ -0.006

CNCCC(Oc1ccc(C(F)(F)F)cc1)c1ccccc1 (stereo not drawn) [Fluoxetine]
scaled lipid accumulation score [1]: 0.637

CN(CC[C@@H](Oc1ccc(C(F)(F)F)cc1)c1ccccc1)CC(=O)[O-].[Li+]
scaled lipid accumulation score [1]: 0.149

O=C(NCc1ccncc1)C12CC3CC(C1)CC(c1ccc(Cl)cc1)(C3)C2
scaled lipid accumulation score (library stock concentration: 13.1 mM): 0.27

C[C@H](N[C@@H](CCc1ccccc1)C(=O)O)C(=O)N1Cc2ccccc2C[C@H]1C(=O)O
scaled lipid accumulation score [1]: ≤ 0

Cc1[nH]c(/C=C2/C(=O)Nc3ccc(S(=O)(=O)N(C)c4cccc(Cl)c4)cc32)c(C)c1C(=O)N1CCN(C)CC1
scaled lipid accumulation score [5]: 0.927 (active)
scaled lipid accumulation score [1]: 1.14 (active)

O=C1Nc2ccc(Cl)cc2/C1=C/c1cc(Cl)c(O)c(Cl)c1 [PKR Inhibitor, Negative Control]
scaled lipid accumulation score [2]: ≤ 0

Cc1[nH]c(C=C2C(=O)Nc3ccc(S(=O)(=O)N(C)c4cccc(Cl)c4)cc32)c(C)c1C(=O)N1CCN(C)CC1
scaled lipid accumulation score [2]: 1.39 (active)
scaled lipid accumulation score [1]: 1.27 (active)

Cc1[nH]c(/C=C2\C(=O)Nc3ccc(S(=O)(=O)Cc4c(Cl)cccc4Cl)cc32)c(C)c1C(=O)N1CCC[C@@H]1CN1CCCC1 [listing 1 of 2 here]
scaled lipid accumulation score [2]: 0.429
scaled lipid accumulation score [1]: 0.553 and 0.41 and 0.638

CN1CCCN(C(=O)c2cccc(-c3ccc(/C=C4/C(=O)Nc5ccc(Cl)cc54)o3)c2)CC1
scaled lipid accumulation score [2]: 0.657
scaled lipid accumulation score [1]: ≤ -0.001

Cc1[nH]c(/C=C2\C(=O)Nc3ccc(S(=O)(=O)N(C)c4cccc(Cl)c4)cc32)c(C)c1C(=O)N1CCN(C)CC1 [Met Kinase Inhibitor]
scaled lipid accumulation score [2]: 1.38 (active)

Cc1[nH]c(/C=C2\C(=O)Nc3ccc(S(=O)(=O)Cc4c(Cl)cccc4Cl)cc32)c(C)c1C(=O)N1CCC[C@@H]1CN1CCCC1 [listing 2 of 2 here]
scaled lipid accumulation score [6]: 1.15 (active)
scaled lipid accumulation score [4]: 1.16 (active)
scaled lipid accumulation score [5]: 1.16 (active)

Cc1[nH]c(/C=C2\C(=O)Nc3ccc(S(=O)(=O)N(C)c4cccc(Cl)c4)cc32)c(C)c1C(=O)N1CCN(C)CC1
scaled lipid accumulation score [6]: 0.129
scaled lipid accumulation score [4]: 0.261

CN1CCN(C(=O)c2cc3cc(Cl)ccc3[nH]2)CC1
scaled lipid accumulation score [2]: 0.053
scaled lipid accumulation score [1]: 0.452

O=C1Nc2ccc(Cl)cc2/C1=C/c1cc(Cl)c(O)c(Cl)c1
scaled lipid accumulation score [6]: ≤ -0.001
scaled lipid accumulation score [4]: ≤ -0.001
scaled lipid accumulation score [5]: ≤ -0.001
scaled lipid accumulation score [1]: ≤ -0.001

COC(=O)C[C@H](NC(=O)[C@H](C)NC(=O)[C@@H](NC(=O)OCc1ccccc1)C(C)C)C(=O)CF
scaled lipid accumulation score (library stock concentration: 10.7 mM): ≤ -0.012

CC(=O)N[C@@H](CCC(N)=O)C(=O)O
scaled lipid accumulation score [1]: ≤ 0

N#CC(c1ccnc(NCCc2cccnc2)n1)c1nc2ccccc2s1 (stereo not drawn) [JNK Inhibitor V]
scaled lipid accumulation score [2]: 0.329

N#CC(c1ccnc(NCCc2cccnc2)n1)c1nc2ccccc2s1 (stereo not drawn)
scaled lipid accumulation score [6]: ≤ 0
scaled lipid accumulation score [4]: ≤ 0
scaled lipid accumulation score [5]: 0.058
scaled lipid accumulation score [1]: 0.62

CC(=O)NCCCCCCNC(C)=O
scaled lipid accumulation score [1]: ≤ 0

COc1cc2c(cc1O)[C@@H](Cc1ccc(O)cc1)[N+](C)(C)CC2 [Magnocurarine iodide]
scaled lipid accumulation score [1]: 0.116

CCOCC(O)COc1ccc(NC(=O)CC[S+](C)C)cc1 (stereo not drawn) [Suplatast Tosylate]
scaled lipid accumulation score [2]: ≤ 0
scaled lipid accumulation score [1]: ≤ 0

CCOCC(O)COc1ccc(NC(=O)CC[S+](C)C)cc1 (stereo not drawn) [Suplatast tosylate]
scaled lipid accumulation score [1]: ≤ -0.001

NC1=NCC2c3ccccc3Cc3ccccc3N12 (stereo not drawn) [Epinastine hydrochloride]
scaled lipid accumulation score [1]: 0.592

NC1=NCC2c3ccccc3Cc3ccccc3N12 (stereo not drawn) [Epinastine HCl]
scaled lipid accumulation score [2]: ≤ 0
scaled lipid accumulation score [1]: 0.038

CCOC(=O)C(Cc1ccc(O)cc1)NC(C)=O (stereo not drawn) [Acetyl tyrosine ethyl ester]
scaled lipid accumulation score [1]: ≤ 0

CCCCC/C=C/C/C=C/CCCCCCCC(=O)O [Linoelaidic Acid]
scaled lipid accumulation score [3]: 0.006

C[C@]12CC[C@H](O)CC1=CC[C@@H]1[C@@H]2CC[C@]2(C)C(n3cnc4ccccc43)=CC[C@@H]12 [Galeterone]
scaled lipid accumulation score [2]: 0.137

C[C@]12CC[C@H](O)CC1=CCC1C2CC[C@]2(C)C(n3cnc4ccccc43)=CCC12 (stereo partly drawn) [Galeterone]
scaled lipid accumulation score [1]: 1.27 (active)

CC(=O)[C@H]1CC[C@H]2[C@@H]3CC=C4C[C@@H](O)CC[C@]4(C)[C@H]3CC[C@]12C [Pregnenolone]
scaled lipid accumulation score: 0.084
scaled lipid accumulation score [2]: ≤ 0
scaled lipid accumulation score (library stock concentration: 6.3 mM): ≤ 0
scaled lipid accumulation score [1]: ≤ 0

N[C@@H](Cc1ccc(O)c([N+](=O)[O-])c1)C(=O)O [Nitrotyrosine]
scaled lipid accumulation score [3]: 0.016

CC(C)NCCCn1c(Sc2cc3c(cc2I)OCO3)nc2c(N)ncnc21 [listing 1 of 2 here]
scaled lipid accumulation score [1]: 0.881 (active)

CC(C)NCCCn1c(Sc2cc3c(cc2I)OCO3)nc2c(N)ncnc21 [listing 2 of 2 here]
scaled lipid accumulation score [2]: 0.728

O=C(CCc1ccc(O)c(O)c1)N[C@@H](CC(=O)OCc1ccccc1)C(=O)OCc1ccccc1
scaled lipid accumulation score [3]: ≤ 0

COCCOc1ccc2c(c1)ncn2-c1ccc2cccc(N3CCC(N)CC3)c2n1 [listing 1 of 2 here]
scaled lipid accumulation score [6]: ≤ 0
scaled lipid accumulation score [4]: 0.202
scaled lipid accumulation score [5]: 0.523
scaled lipid accumulation score [2]: 0.785
scaled lipid accumulation score [1]: 0.832

CC1(COc2ccc3c(c2)ncn3-c2ccc3cccc(N4CCC(N)CC4)c3n2)COC1 [listing 1 of 2 here]
scaled lipid accumulation score [2]: 0.869 (active)

COCCOc1ccc2c(c1)ncn2-c1ccc2cccc(N3CCC(N)CC3)c2n1 [listing 2 of 2 here]
scaled lipid accumulation score [1]: 0.937 (active)

NC1CCN(c2cccc(Cl)n2)CC1
scaled lipid accumulation score [1]: 0.62 and 0.499

CC1(COc2ccc3c(c2)ncn3-c2ccc3cccc(N4CCC(N)CC4)c3n2)COC1 [listing 2 of 2 here]
scaled lipid accumulation score [1]: 0.404

COc1c2c(nc3ccccc13)OC(C(C)(O)CO)C2 (stereo not drawn) [Dubinidine]
scaled lipid accumulation score: ≤ 0

O=C(O)CCCC=CCC1C(O)CC(O)C1C=CC(O)COc1cccc(C(F)(F)F)c1 [15(S)-Fluprostenol]
scaled lipid accumulation score [3]: ≤ 0

CCCCCCCCC=CCCCCCCCCOCCOP(=O)([O-])OCC[N+](C)(C)C [Oleyloxyethyl Phosphorylcholine]
scaled lipid accumulation score [3]: ≤ 0

CC/C=C\C/C=C\C/C=C\C/C=C\CCCCCCC(=O)OCC [.omega.-3 Arachidonic Acid ethyl ester]
scaled lipid accumulation score [3]: ≤ 0
